The results in this text go back to PubChem BioAssay (Tox21).

Where “and” joins values, the source holds several entries; their conditions need not be identical. Equal entries are not always repeated. Records with an inconclusive call do not appear. A structure can be active in one record and inactive in another. Calls of active or inactive are those of the source. Unless noted, the call rests on the fitted dose curve; in most records, active means well fitted curve in the direction sought with a large enough effect in the repeat runs; inconclusive means weak or mixed curves; inactive means no such curve, though single readings can be large; an effect the other way counts as inactive or inconclusive.

Experiment [1] is described as follows: qHTS assay to identify small molecule agonists of the hypoxia (HIF-1) signaling pathway - cell viability counter screen (AID 1224844; calls by dose curve; further: nearly all actives have a fitted effect of over 50% in size; further: potency means the concentration at half of the fitted maximal effect). The method in brief: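 Same wells as the HIF-1 reporter screen; ME-180 cells carrying HRE-bla, 17 hr treatment at 37C; CellTiter-Glo luminescence read after 30 min at room temperature.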
Experiment [2] can be described thus: qHTS assay to identify small molecule agonists of H2AX (AID 1224845; active means well fitted activation curve with a large enough effect in the signal ratio in the repeat runs, not every such curve was filed as active; the % refers to the signal ratio; further: potency means the concentration at half of the fitted maximal effect). The essentials: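 Wild-type CHO-K1 cells plated overnight, then exposed 3 hr at 37C to compounds at 15 concentrations (0.76% DMSO). Lysed, then HTRF anti-pH2AX(S139)-cryptate/anti-H2AX-d2 detection after 24 hr at room temperature; emissions 665 and 620 nm.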
Experiment [3] in a line: qHTS assay to identify small molecule agonists of H2AX - cell viability counter screen (AID 1224847; calls by dose curve; further: nearly all actives have a fitted effect of over 30% in size; further: potency means the concentration at half of the fitted maximal effect). The method in brief: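 Quantitative HTS viability measurement: CHO-K1 wild-type cells in serum (10% FBS) medium, short 3 hr drug exposure at 37C with 0.76% DMSO, CellTiter-Glo luminescent detection.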
Experiment [4] can be described thus: qHTS RealTime-Glo MT Cell Viability Assay in HepG2 cells - 24 hour (AID 1224867). Further: nearly all actives have a fitted effect of over 50% in size. Further: potency means the concentration at half of the fitted maximal effect. The method in brief:
(§1)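 Viability was tracked continuously by NanoLuc luminescence from prosubstrate reduced by living HepG2 cells, at successive time points over 40 h of compound exposure. Cells with reagent were preincubated 5 h at 37 °C before compound addition.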

Experiment [5] in a line: qHTS RealTime-Glo MT Cell Viability Assay in HEK293 cells - 32 hour (AID 1224868). Further: nearly all actives have a fitted effect of over 50% in size. Further: potency means the concentration at half of the fitted maximal effect. The essentials:
(§2)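 Viability tracked continuously by luminescence as live cells reduce a prosubstrate for NanoLuc; HEK293 cells preincubated 5 h, compound-treated at 37 C, and read at 0, 8, 16, 24, 32 and 40 h.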

Experiment [6] in a line: A CellTox Green Cytotoxicity Assay to monitor cytotoxicity in HEK293 cells - 0 hour (AID 1224869). Further: nearly all actives have a fitted effect of over 50% in size. The essentials:
(§3)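 Homogeneous no-lysis format: HEK293 cell suspension mixed with CellTox Green reagent, seeded, incubated 5 h at 37 C/5% CO2, then dosed by pintool with compound in DMSO.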

A short description of experiment [7]: qHTS RealTime-Glo MT Cell Viability Assay in HepG2 cells - 40 hour (AID 1224870). Further: nearly all actives have a fitted effect of over 50% in size. Further: potency means the concentration at half of the fitted maximal effect. The method in brief:
(§4)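 HepG2 cells mixed with RealTime-Glo MT reagents (NanoLuc plus cell-permeant prosubstrate) were seeded at 600 cells/well, incubated 5 h at 37 C/5% CO2, then pinned with compounds in DMSO; nonlytic luminescence tracked viability during 40 h treatment.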

Experiment [8] can be described thus: A CellTox Green Cytotoxicity Assay to monitor cytotoxicity in HEK293 cells - 40 hour (AID 1224871). Further: nearly all actives have a fitted effect of over 45% in size. Further: potency means the concentration at half of the fitted maximal effect. The method in brief: as §3
Experiment [9] can be described thus: qHTS RealTime-Glo MT Cell Viability Assay in HEK293 cells - 16 hour (AID 1224872). Further: nearly all actives have a fitted effect of over 50% in size. Further: potency means the concentration at half of the fitted maximal effect. The method in brief: as §2
Experiment [10] is described as follows: qHTS RealTime-Glo MT Cell Viability Assay in HepG2 cells - 8 hour (AID 1224873). Further: nearly all actives have a fitted effect of over 55% in size. The method in brief: as §4
Experiment [11] is described as follows: qHTS RealTime-Glo MT Cell Viability Assay in HEK293 cells - 40 hour (AID 1224874). Further: nearly all actives have a fitted effect of over 50% in size. Further: potency means the concentration at half of the fitted maximal effect. The conditions noted are these: RealTime-Glo luminescence; max response: stronger effect = lower value. The method in brief: (§5)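 Measured as luminescence from the same continuously cultured HEK293 wells at successive time points (0, 8, 16, 24, 32, 40 h) after compound addition. Reagent present from seeding; dosing at 5 h; incubation 37 C.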

A short description of experiment [12]: A CellTox Green Cytotoxicity Assay to monitor cytotoxicity in HEK293 cells - 24 hour (AID 1224875). Further: nearly all actives have a fitted effect of over 45% in size. Further: potency means the concentration at half of the fitted maximal effect. The essentials: as §3
Experiment [13] in a line: A CellTox Green Cytotoxicity Assay to monitor cytotoxicity in HepG2 cells - 16 hour (AID 1224876). Further: nearly all actives have a fitted effect of over 45% in size. Further: potency means the concentration at half of the fitted maximal effect. The method in brief: (§6)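 Fluorescent DNA-binding dye, 600 HepG2 cells/well, 5 h preincubation then compound in DMSO; same plates read at 0–40 h, 37 C.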
Experiment [14] in a line: qHTS RealTime-Glo MT Cell Viability Assay in HepG2 cells - 32 hour (AID 1224877). Further: nearly all actives have a fitted effect of over 55% in size. Further: potency means the concentration at half of the fitted maximal effect. The essentials:
as §1

Experiment [15] can be described thus: A CellTox Green Cytotoxicity Assay to monitor cytotoxicity in HepG2 cells - 24 hour (AID 1224878). Further: nearly all actives have a fitted effect of over 45% in size. Further: potency means the concentration at half of the fitted maximal effect. The essentials: as §6
Experiment [16] in a line: A CellTox Green Cytotoxicity Assay to monitor cytotoxicity in HepG2 cells - 40 hour (AID 1224879). Further: nearly all actives have a fitted effect of over 40% in size. Further: potency means the concentration at half of the fitted maximal effect. The essentials:
as §6

Experiment [17] can be described thus: qHTS RealTime-Glo MT Cell Viability Assay in HEK293 cells - 0 hour (AID 1224880). The method in brief:
as §5

Experiment [18] can be described thus: qHTS assay to identify small molecule antagonists of the estrogen related receptor (ERR) signaling pathway from Tox21 library (AID 1224848). Further: nearly all actives have a fitted effect of over 50% in size. Further: potency means the concentration at half of the fitted maximal effect. The method in brief: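 First, 2,000 ERR cells per well were plated and held 6 h at 37 C/5% CO2. Next, compounds in DMSO were pinned in and left 18 h at 37 C. Finally, ONE-Glo was added and luminescence read after 30 min at room temperature.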

Experiment [19] can be described thus: qHTS assay to identify small molecule agonists of the estrogen related receptor (ERR) signaling pathway from Tox21 library (AID 1224849; calls by dose curve; further: nearly all actives have a fitted effect of over 15% in size). Particulars: ERR reporter cell line, ONE-Glo luciferase, 18 h. The method in brief:
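Reporter cells (ERR, NTP source) treated with Tox21 10K compounds 18 h, 37 C. Readout: ONE-Glo luminescence, 30 min RT.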

Experiment [20] in a line: qHTS assay to identify small molecule agonists of the hypoxia (HIF-1) signaling pathway (AID 1224846; active means well fitted activation curve with a large enough effect in the signal ratio in the repeat runs, not every such curve was filed as active; the % refers to the signal ratio). The essentials: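 In ME-180 cells bearing an HRE-bla construct, 17 h treatment with DMSO-dissolved compounds at 37C was followed by CCF4-AM loading to quantify reporter induction.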
On the % scale 0 is the no-effect control and ±100 the full control effect.

Turning to `CCOC(=O)NC(O)C(Cl)(Cl)Cl` (stereo not given), the Potency result in experiment [1], in experiment [2], in experiment [3], in experiment [4], in [5] and in [6] was “inactive” throughout. For the same compound, the Potency entry in [7], in experiment [8], in experiment [9], in experiment [10], in [12] and in experiment [13] was “inactive” each time. The Potency entry in experiment [14], in [15] and in [16] was “inactive” in each case. Also, in experiment [11], the max response is 7.58% (inactive). Also, in [17], the call was inactive.

As to `CN1CC[C@]23c4c5ccc(O)c4O[C@H]2[C@@H](O)C=C[C@H]3[C@H]1C5`, the Potency result in experiment [1], in [2], in [3], in experiment [18], in [4] and in [5] was “inactive” throughout. The Potency entry in experiment [6], in experiment [7], in [8], in experiment [9], in experiment [10] and in [12] was “inactive” throughout. In addition, the Potency result in experiment [13], in experiment [14], in [15] and in experiment [16] was “inactive” throughout. Moreover, the activity change, positive = activation in [19] (at 92.4 µM (top of the series)) was 1.06% (inactive). The max response in experiment [11] is 1.75% (inactive). Further, the compound was classed as inactive in [17].

With `CC(=O)OC(c1ccccc1)C(Cl)(Cl)Cl` (stereo not given), the Potency result in experiment [1], in [2], in [4], in experiment [5], in experiment [6] and in experiment [7] was “inactive” throughout. In addition, the Potency result in experiment [9], in experiment [10] and in experiment [14] was “inactive” in each case. The result in experiment [20] and in experiment [17] was inactive. Also, the Potency is 19.5 µM (active) in experiment [8]; 19.5 µM (active) in experiment [12]; 21.9 µM (active) in experiment [13]; 21.9 µM (active) in [15]; 21.9 µM (active) in experiment [16]. Moreover, the max response in experiment [11] is -15.9% (inactive).

Take `Cc1cccc(C)c1NC1=NCCCS1`: the Potency result in [1], in [2], in experiment [3], in [18], in experiment [4] and in experiment [5] was “inactive” throughout. The Potency result in [7], in experiment [8], in [9], in experiment [10], in experiment [12] and in experiment [13] was “inactive” throughout. The Potency result in experiment [14], in experiment [15] and in experiment [16] was “inactive” each time. Moreover, the activity change, positive = activation in experiment [19] (at 42.5 µM (top of the series)) is 4.81% (inactive). Moreover, the max response in experiment [11] was 0.136% (inactive). The call in experiment [17] was inactive.

As to `O=C=NC1CCCCC1`, the Potency entry in experiment [1], in experiment [2], in experiment [3], in experiment [18], in [4] and in experiment [5] was “inactive” each time. For the same compound, the Potency result in experiment [6], in experiment [7], in experiment [8], in [9], in experiment [12] and in experiment [13] was “inactive” each time. The Potency entry in [15] and in experiment [16] was “inactive” in each case. For the same compound, the max response in [11] was 8% (inactive). In addition, the outcome in [17] was inactive.

For the compound `CON(C)C(=O)Nc1ccc(Cl)cc1`, the Potency result in experiment [1], in experiment [2], in experiment [3], in experiment [4], in experiment [5] and in [7] was “inactive” each time. Besides, the Potency result in [8], in experiment [9], in experiment [12], in [13], in [14] and in experiment [15] was “inactive” in each case. Also, the Potency result in [16] is “inactive”. In addition, the call in [20] and in experiment [17] was inactive. Further, the max response in experiment [11] was -13.1% (inactive).

On to `O=S(=O)(Cl)Cl`, for which the Potency result in [1], in [2], in [3], in [4], in experiment [6] and in [7] was “inactive” in each case. In addition, the Potency entry in experiment [8], in [9], in experiment [12], in [13], in experiment [14] and in experiment [15] was “inactive” throughout. For the same compound, the Potency result in [16] is “inactive”. The outcome in [20] and in experiment [17] was inactive. The max response in experiment [11] was 15.4% (inactive).

For `CCCCCCCCn1sccc1=O`, the Potency was 4.91 µM (active) and 3.63 µM (active) in [1]; 50.6 µM (active) and 26.5 µM (active) in [3]; 17.3 µM (active) and 9.05 µM (active) in [18]; 43.7 µM (active) and 16.2 µM (active) in experiment [4]; 11 µM (active) and 12.9 µM (active) in experiment [5]; 43.7 µM (active) and 14.5 µM (active) in experiment [7]. Moreover, the Potency in [8] is 55.1 µM (active) and 20.4 µM (active); in experiment [9], 13.8 µM (active) and 14.5 µM (active); in experiment [11] it was 11 µM (active) and 12.9 µM (active); in experiment [12], 55.1 µM (active) and 40.8 µM (active); in experiment [13], 55.1 µM (active) and 25.7 µM (active); in experiment [14], 43.7 µM (active) and 16.2 µM (active). In addition, the Potency is 49.1 µM (active) and 25.7 µM (active) in [15]; 43.7 µM (active) and 20.4 µM (active) in [16]. The Potency entry in [2] and in [6] was “inactive” throughout. For the same compound, the activity change, positive = activation in [19] (at 92.4 µM (top of the series)) is -82.6% (inactive) and -70% (inactive).

`C[CH2][Hg][S]c1ccccc1C(=O)O`: the Potency in [1] is 616 nM (active) and 1.9 µM (active); in experiment [2], 4.01 µM (active); in experiment [3] it was 17.9 µM (active) and 24.7 µM (active); in [18], “inactive and 16.8 µM (active)”; in experiment [4], 2.19 µM (active) and 2.13 µM (active); in experiment [5], 977 nM (active) and 1.07 µM (active). For the same compound, the Potency was 2.19 µM (active) and 2.39 µM (active) in experiment [7]; 6.92 µM (active) and 4.77 µM (active) in experiment [8]; 1.23 µM (active) and 2.13 µM (active) in experiment [9]; 871 nM (active) and 952 nM (active) in experiment [11]; 7.76 µM (active) and 5.35 µM (active) in experiment [12]; 3.89 µM (active) and 2.39 µM (active) in [13]. In addition, the Potency in experiment [14] is 2.19 µM (active) and 2.13 µM (active); in experiment [15], 5.49 µM (active) and 2.39 µM (active); in experiment [16], 1.95 µM (active) and 2.13 µM (active). The values for the activity change, positive = activation in experiment [19] (at 42.5 µM (top of the series)) and in experiment [19] (at 92.4 µM (top of the series)) were -75.4% (inactive) and -77.1% (inactive), respectively. Besides, in [6], the Potency result is “inactive”. Besides, the result in experiment [17] was inactive.
